Screening results (PubChem)
FGF22 binding: FGF22 (human) thermal shift binding; activity (Tm shift, normalised), % at 9.99 µM; recombinant FGF22 thermal shift, SYPRO orange fluorescence; percent of sucrose octasulfate shift, DMSO zero; 340,000 compounds, 1.5% hits;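 active = mean Tm shift, scaled 0 neutral to 100 positive control, at about 1.3% or above, every replicate too, limit read from the data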
Target sequence (Q9HCT0 whole entry, looked up): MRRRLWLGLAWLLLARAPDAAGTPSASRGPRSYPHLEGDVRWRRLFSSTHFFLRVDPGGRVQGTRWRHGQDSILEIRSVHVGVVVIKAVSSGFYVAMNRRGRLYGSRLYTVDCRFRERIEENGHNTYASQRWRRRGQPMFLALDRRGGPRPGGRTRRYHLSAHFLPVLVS
proKLK7 act: activators of human kallikrein-7 zymogen. AID 652039. 370,000 compounds, 0.9% hits. P49862. activation, % at 7 µM. purified proKLK7, EDANS-DABCYL substrate fluorescence; 100% is mature enzyme control, 0% vehicle;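 active = activation above the mean of all tested compounds plus 3 SD, computed per campaign excluding outliers beyond control limits, cut at about 13% in these data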
Target sequence (P49862 whole entry, looked up): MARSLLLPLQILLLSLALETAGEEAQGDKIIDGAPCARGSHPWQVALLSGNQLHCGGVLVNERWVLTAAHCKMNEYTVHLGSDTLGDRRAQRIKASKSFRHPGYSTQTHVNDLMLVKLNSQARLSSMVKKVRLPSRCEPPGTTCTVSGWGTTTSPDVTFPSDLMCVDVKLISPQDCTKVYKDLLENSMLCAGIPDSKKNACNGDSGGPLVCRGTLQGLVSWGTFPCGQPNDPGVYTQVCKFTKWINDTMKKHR
ADAM10 inh: inhibitors of human ADAM10 | inhibition, % at 7 µM | recombinant ADAM10, EDANS/DABCYL FRET peptide cleavage, 3 h | 370,000 compounds, 0.62% hits;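 active = inhibition above a per-campaign cutoff equal to the mean of compounds falling between control-based bounds plus 3 SD, cut at about 20% in these data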;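 also: 0% = DMSO wells while the 100% control is not disclosed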
rRNA inh HTS: selective bacterial rRNA inhibition in E. coli; GFP signal change (wild-type ribosome), % (test concentration not listed); E. coli WT GFP vs humanized-ribosome RFP mutants, fluorescence, 24 h; stronger effect = lower value; DMSO median 0, no signal -100; 350,000 compounds, 1.6% hits;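 active = significant combined selectivity score with lowered wild-type GFP, culture density cut under 30%, mutant RFP and density less affected; inactive = any of these conditions unmet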
ADAM17 inh: inhibits human ADAM17. P78536. recombinant ADAM17, EDANS/DABCYL FRET peptide cleavage. inhibition, % at 6.95 µM. 370,000 compounds, 0.83% hits. AID 720648;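 active = inhibition above the mean of compounds lying between control limits plus 3 SD, set per campaign, cut at about 8.5% in these data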;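 also: 0% = DMSO-only wells as the low control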
ADAM10 counter: counter-screen for ADAM17 exosite inhibitors: inhibitors of human ADAM10 | 2,900 compounds, 47% hits | recombinant ADAM10, EDANS/DABCYL FRET peptide cleavage, 3 h | inhibition, % at 6.95 µM | shares compounds with ADAM17 inh | AID 743256;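 active = mean inhibition over the triplicate runs exceeds the activity threshold set in the earlier primary screen, cut at about 20% in these data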;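 also: 0% = DMSO wells and 100% = marimastat wells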
ADAM17 confirm: human ADAM17 inhibition, confirmation. shares compounds with ADAM17 inh. recombinant ADAM17, EDANS/DABCYL QFRET peptide cleavage. inhibition, % at 6.95 µM. 2,900 compounds, 65% hits. AID 743257;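 active = mean inhibition across replicates above the hit cutoff set in the primary screen, cut at about 8.5% in these data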;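 also: 0% = DMSO wells and 100% = marimastat wells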
* marks the source's active call; other numbers are inactive results; / = not tested or not shown. This is a sample that favours compounds with a hit; in the whole collection about 3.8% have one here.

SMILES	FGF22 binding	proKLK7 act	ADAM10 inh	rRNA inh HTS	ADAM17 inh	ADAM10 counter	ADAM17 confirm
CCOc1cc(CNc2ccc(S(N)(=O)=O)cc2)ccc1OCC(=O)NC(C)(C)C	0	0	-1	-3	-3	/	/
O=C(CNC(=S)N(Cc1ccccc1)Cc1ccccc1F)NCc1ccccc1	0	0	12	-29	9.1*	30*	13*
C[C@@H]1CCCCO[C@@H](CN(C)S(=O)(=O)c2ccc(F)cc2)[C@@H](C)CN([C@H](C)CO)C(=O)c2cc(NC(=O)Nc3ccccc3)ccc2O1	0	/	/	7	/	/	/
O=S(=O)(N[C@@H]1CC[C@H](CCn2cc(C3(O)CCCC3)nn2)O[C@H]1CO)c1ccc(F)cc1	0	/	/	4	/	/	/
O=C(Nc1ccc(C(=O)O)cc1)Nc1cccc([N+](=O)[O-])c1	0	0	0	11	-1	/	/
CCCCNC(=O)c1onc(CSc2ccccc2)c1C(=O)O	0	0	-2	-8	6	/	/
COc1ccc2c3c([nH]c2c1)[C@@H](CO)N(CC1CC1)CC31CCN(C(=O)NC2CCCC2)CC1	0	/	/	-2	/	/	/
CCOc1ccc(/C=C2\SC(=S)N(C(C(=O)O)c3ccccc3)C2=O)cc1OC (centres undefined)	0	0	1	-11	0	/	/
Cc1cccc(C)c1NC(=O)CNc1ccccc1	/	0	17	/	11*	3	3
CCC(=O)N1C[C@H](C)[C@@H](OC)CN(C)C(=O)c2ccc(NC(=O)c3cnccn3)cc2OC[C@H]1C	0	/	/	-5	/	/	/
CN(Cc1ccccc1)C(=O)c1cccc(NC(=O)Cc2ccc(NC(=O)C3CCCN(C(=O)c4ccccc4)C3)cc2)c1 (centres undefined)	41	1	10	-5	11*	-7	-2
Cc1cnn(CCC(=O)NNC(=S)Nc2ccccc2)c1	/	0	10	/	12*	9	7
CCOc1ccc(C(NC(=O)c2ccco2)c2ccc(OC)c(OC)c2)cc1 (centres undefined)	/	0	-2	/	3	/	/
C/C(CC(=O)Nc1ccc(OCc2ccccc2)cc1)=N\NC(=O)C(=O)Nc1cccc(C)c1	/	0	12	/	11*	1	3
Cc1[nH]c2ccccc2c1C(=O)CN1C(=O)NC2(CCCCCC2)C1=O	0	0	4	-3	3	/	/
CCCNC(=O)N1CC2(C1)[C@@H](c1ccccc1)[C@H](CO)N2C(=O)C1CC1	0	/	/	3	/	/	/
COc1cc(NC(=O)COC(=O)Cc2ccc(-c3ccccc3)cc2)cc(OC)c1	1	0	17	/	11*	23*	12*
O=C1CCCCC1C(Nc1ccc(Cl)cc1)c1ccccc1 (centres undefined)	/	0	18	/	11*	14	13*
CCN(c1cccc(C)c1)S(=O)(=O)c1ccc2c(c1)CCN2C(C)=O	/	1	-5	/	-1	/	/
Cc1ccccc1OCCCSc1nc2ccccc2[nH]1	0	0	19	-52	8.8*	15	10*
CCCCNS(=O)(=O)c1ccc2nc(SCC(=O)Nc3ccccc3Cl)[nH]c2c1	0	0	20	-46	9.9*	26*	12*
Cc1ncsc1C(=O)Nc1cccc(C(F)(F)F)c1	0	0	1	-2	-3	/	/
NS(=O)(=O)c1ccc(NC(=O)Nc2ccccc2)cc1	0	0	-2	-6	-2	/	/
CCC(=O)c1ccc(OCC(=O)OCC(=O)NC2CCCCCCC2)cc1	0	0	1	3	9.5*	9	8.8*
COc1ccccc1-c1ccc2c(c1)[C@H]1[C@H](CCN1S(=O)(=O)c1cccc(F)c1)[C@@H](CO)N2	/	/	/	1	/	/	/
SMILES	FGF22 binding	proKLK7 act	ADAM10 inh	rRNA inh HTS	ADAM17 inh	ADAM10 counter	ADAM17 confirm
C=CC[C@@H](CC(=O)N[C@H](CO)Cc1ccccc1)C(=O)N[C@H](COC(=O)[C@@H](CC=C)Cc1ccc(F)cc1)C(C)(C)C	0	0	16	-6	8.7*	34*	19*
COc1cc(-c2coc3c(C(=O)NCc4cccc(Cl)c4)cccc23)ccc1O	0	0	15	-14	8.6*	27*	13*
CCN(c1cccc(C)c1)S(=O)(=O)c1ccc2c3c(cccc13)C(=O)N2	/	-1	-15	/	-7	/	/
O=C(Nc1ccc(N2CCCC2)cc1)c1cccc(F)c1	/	0	8	/	18*	-3	4
CCN(CC)S(=O)(=O)c1ccc(N=Nc2c(C)[nH]n(C(N)=S)c2=O)cc1	/	0	9	/	12*	8	3
CCN(CC)S(=O)(=O)c1cccc(C(=O)N[C@H](C(=O)OCC(=O)Nc2ccccc2)C(C)C)c1	/	0	-4	/	11*	5	4
C[C@@H]1CCCCO[C@H](CN(C)C(=O)Nc2ccc(F)cc2)[C@H](C)CN([C@@H](C)CO)C(=O)c2cc(NS(=O)(=O)c3ccccc3)ccc2O1	0	/	/	-2	/	/	/
OC(CN1CCN(c2ncc(C(F)(F)F)cc2Cl)CC1)c1ccccc1 (centres undefined)	0	0	3	-41	10*	-7	-3
Cc1cc(N2CCN(C(=O)Oc3ccc(-c4ccccc4)cn3)CC2)c2ccccc2n1	/	1	-103	/	10*	20	15*
COc1ccc([C@@H]2C/C=C\C[C@@H](c3ccc(F)cc3)NC(=O)CCC(=O)N2)c(OC)c1	/	/	/	-4	/	/	/
O=S(=O)(Cc1ccccc1)N1CC2(C1)[C@@H](c1ccccc1)[C@H](CO)N2CC1CC1	/	/	/	-3	/	/	/
CCNc1ccc2noc3c2c1C(=O)c1ccccc1-3	/	-21	6	/	9.0*	-3	5
